Screening data as filed in PubChem BioAssay.
Yp Topo-I inh: Yersinia pestis topoisomerase I inhibitors, primary screen, biochemical, cleavage product accumulation, plate reader, single point; Y. pestis Topo-I cleavage product accumulation; activity, % at 10 µM; actives 0.064% (n = 360,000); AID 504884, 2011; in the data active means activity above about 50%, passing the limit was not always enough
Mtb FBA inh: Mtb FBA enzyme inhibitors, primary screen, biochemical, fluorescence, strain H37Rv | Fructose-bisphosphate aldolase (Mycobacterium tuberculosis (strain ATCC 25618 / H37Rv)), … | purified M. tuberculosis FBA, fluorescence read-out | inhibition, % at 1 µM | actives 2.3% (n = 360,000) | AID 588726, 2011; in the data active means inhibition above about 27%
GDH-TPI inh: GDH-TPI coupling enzyme inhibitors, primary screen, artefact control for M. tuberculosis FBA inhibitor project, biochemical, absorbance, full deck | GDH-TPI coupled enzyme counterscreen, NADH absorbance | inhibition, % at 4.8 µM | actives 1.2% (n = 360,000) | AID 588335, 2011; in the data active means inhibition above about 30%
TcdB inh: TcdB glycohydrolase inhibitors, primary screen, biochemical, single point, plate reader; Toxin B (Clostridioides difficile), P18177; TcdB glycohydrolase enzymatic assay; inhibition, % at 9.99 µM; actives 0.24% (n = 350,000); in the data active means inhibition above about 10%
PrPC surface inh: inhibitors of human cell surface prion protein PrPC, primary screen, cell-based, TR-FRET. inhibition, % at 13.8 µM. TR-FRET read-out. actives 0.43% (n = 370,000); in the data active means inhibition above about 24%
PrPC confirm: confirmation of inhibitors of cell surface human prion protein, confirmation, cell-based, TR-FRET; shares compounds with PrPC surface inh; cell surface PrPC level; inhibition, % at 13.8 µM; actives 65% (n = 1,500); AID 743200, 2013; in the data active means inhibition above about 25%
LD9 tox: cytotoxicity in LD9 cells, cytotoxicity control for cell surface PrPc inhibitor project, cell-based, luminescence, high throughput; shares compounds with PrPC surface inh; AID 743201, 2013; luminescence viability; actives 29% (n = 1,500); inhibition, % at 13.8 µM; in the data active means inhibition above about 9.5%
Of the large screens only hits and unclear results are named; the others gave an inactive call (follow-up assays come after a bar, where shown). A selection: hits, their analogues and other compounds. The true share with any hit is near 3.2%.

O=C(NNc1ccccc1)C(=O)NNS(=O)(=O)c1ccc(CCCl)cc1	PrPC surface inh 26.8 | PrPC confirm inactive | LD9 tox inactive
CO[C@@H]1CC[C@H]2CCOc3ccc(C#N)cc3C(=O)N(C)C[C@@H](OC)[C@@H](C)C(=O)N(C)C[C@@H]1O2	none (no result: Yp Topo-I inh, Mtb FBA inh, GDH-TPI inh, PrPC surface inh)
COc1cccc(S(=O)(=O)N[C@H]2C=C[C@@H](CC(=O)NC3Cc4ccccc4C3)O[C@@H]2CO)c1	none (no result: Yp Topo-I inh, Mtb FBA inh, GDH-TPI inh, PrPC surface inh)
CC1(C)Cc2c(sc(NC(=O)c3ccc(C(=O)c4ccccc4)cc3)c2C(N)=O)C(C)(C)N1	PrPC surface inh 36.2 | PrPC confirm inactive | LD9 tox 18.7
CSc1nc2c([nH]1)c(=S)n(C)c(=O)n2C	GDH-TPI inh 34.5, PrPC surface inh 34.0 | PrPC confirm inactive | LD9 tox inactive
COc1ccccc1-c1nc(C(=O)NCC2CCCO2)cc2c1[nH]c1ccccc12 (configuration not stated)	none (no result: TcdB inh, PrPC surface inh)
CCc1cc(=O)oc2cc(OC(C)C(=O)N3CC[C@@]4(O)CCCC[C@H]4C3)ccc12 (some centres not stated)	none
Nc1c(N)c2ccccc2oc1=O	none (no result: TcdB inh)
CC(=O)CSc1nc(-c2cccs2)c(C#N)c(=O)[nH]1	PrPC surface inh 91.0 | PrPC confirm 98.6 | LD9 tox inactive
COc1ccc(C(=O)Nc2ccc(-c3n[nH]c(=S)o3)cc2)cc1OC	none
NC(=O)c1ccc2c(=O)c(O)c(-c3cc(Cl)c(N)c(Cl)c3)[nH]c2c1	TcdB inh 12.6, PrPC surface inh 28.8 | PrPC confirm inactive | LD9 tox inactive
COC(=O)c1ccc(C(c2c(N)n(CC(C)C)c(=O)[nH]c2=O)N2CCN(c3ccccc3)CC2)cc1 (configuration not stated)	PrPC surface inh 29.7 (no result: TcdB inh) | PrPC confirm inactive | LD9 tox 10.5
CNC[C@@H]1Oc2cc(C#CC3CCCCC3)ccc2S(=O)(=O)N([C@@H](C)CO)C[C@H]1C	none (no result: Yp Topo-I inh, Mtb FBA inh, GDH-TPI inh, PrPC surface inh)
Cc1cc2cc(CNC(=O)c3ccc(S(=O)(=O)N4CCCC4)cc3)ccc2n1C	PrPC surface inh 37.3 | PrPC confirm 67.5 | LD9 tox inactive
Cc1noc(C)c1S(=O)(=O)N(C)C[C@H]1OCCCC[C@@H](C)Oc2ccc(NS(=O)(=O)c3ccc(Cl)cc3)cc2C(=O)N([C@H](C)CO)C[C@@H]1C	none (no result: Yp Topo-I inh, Mtb FBA inh, GDH-TPI inh, PrPC surface inh)
COc1ccc(-c2cc(CNc3nc(NC(C)C)nc4cc(-c5ccccc5)sc34)on2)cc1	PrPC surface inh 25.4 | PrPC confirm 40.2 | LD9 tox inactive
CSc1nc(SCC(=O)O)c2c3c(sc2n1)COC(C)(C)C3	none
Cc1ccc(CN2CCCCC(NC(=O)Nc3ccccc3-c3ccccc3)C2=O)cc1 (configuration not stated)	PrPC surface inh 30 (no result: Yp Topo-I inh, Mtb FBA inh, GDH-TPI inh, TcdB inh) | PrPC confirm inactive | LD9 tox inactive
Cc1ccc(C)c(Nc2ccc(C(=O)NCCc3ccccc3)cn2)c1	PrPC surface inh 26.9 | PrPC confirm inactive | LD9 tox inactive
Cc1cc(C)c(O)c(C(=O)CC2CC(=O)NC(=O)C2)c1	PrPC surface inh 71.1 (no result: Yp Topo-I inh, Mtb FBA inh, GDH-TPI inh) | PrPC confirm 66.0 | LD9 tox 34.4
CCCCCCCCn1c2c(c(=N)c3ccccc31)CCC2	PrPC surface inh 28.7 | PrPC confirm 44.3 | LD9 tox 38.2
O=C(C[C@H]1C=C[C@H](NC(=O)c2ccccn2)[C@@H](CO)O1)NCc1cccc(F)c1	none (no result: Yp Topo-I inh, Mtb FBA inh, GDH-TPI inh, PrPC surface inh)
CC(=NNc1nc2ccccc2o1)c1cc2ccccc2cn1	PrPC surface inh 27.3 | PrPC confirm 32.3 | LD9 tox 49.4
CCOc1ccc(/C(O)=C2/C(=O)C(=O)N(c3ccccn3)C2c2ccc(Cl)cc2)c(C)c1 (configuration not stated)	none
O=C(C[C@@H]1CC[C@H](NC(=O)CN2CCOCC2)[C@H](CO)O1)NCCc1ccccc1	none (no result: Yp Topo-I inh, Mtb FBA inh, GDH-TPI inh, PrPC surface inh)
Cc1cc2cc(CNC(=O)c3ccc(S(=O)(=O)N4CCCCC4)cc3)ccc2n1C	PrPC surface inh 39.3 | PrPC confirm inactive | LD9 tox inactive
COCC(=O)N1CC(=O)N2[C@H](CO)[C@H](c3ccc(-c4ccncc4)cc3)[C@@H]2C1	none (no result: Yp Topo-I inh, Mtb FBA inh, GDH-TPI inh, PrPC surface inh)
O=C(NC1CCCC1)C(c1ccncc1)N(Cc1ccccc1)C(=O)c1ccc(-c2ccccc2)[nH]1 (configuration not stated)	PrPC surface inh 26.4 (no result: TcdB inh) | PrPC confirm inactive | LD9 tox inactive
